From PubChem BioAssay
Anthrax LF prot – Bacillus anthracis LF protease inhibitors, primary screen, biochemical, multiplex microsphere, MLPCN library; Lethal factor (Bacillus anthracis), P15917; multiplex microsphere protease cleavage assay; inhibition, % at 10 µM; hit rate 0.12% among 360,000
MazF activator – activators of E. coli MazEF toxin-antitoxin RNase, primary screen, biochemical, fluorescence, uHTS; hit rate 0.32% among 350,000; FAM/BHQ RNA-DNA oligo cleavage fluorescence, 5 h; activation, % at 20 µM; Endoribonuclease toxin MazF (Escherichia coli (strain K12)), P0AE70; in the data active = activation above about 50%
Target sequence (P0AE70 whole entry, looked up): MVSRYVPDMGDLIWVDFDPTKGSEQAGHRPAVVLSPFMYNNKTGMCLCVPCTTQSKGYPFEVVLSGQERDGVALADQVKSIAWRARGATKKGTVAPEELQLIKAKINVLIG
BoNT A protease – BoNT/A light chain protease inhibitors, primary screen, biochemical, flow cytometry, MLPCN library; hit rate 0.17% among 360,000; inhibition, % at 10 µM; Botulinum neurotoxin type A light chain protease (Clostridium botulinum A str. ATCC 3502); multiplex microsphere protease substrate cleavage
Bead autofluor – counter-screen for toxin protease inhibitors: compound fluorescence. hit rate 3.1% among 360,000. fluorescence intensity (no concentration beside the values). AID 624483. compound autofluorescence counterscreen, microsphere flow cytometry; active compounds read high; in the data active = fluorescence intensity above about 16000; inconclusive = no clear call, values can overlap the other calls
PfHsp40 yeast – rescue of yeast from PfHsp40 toxicity, primary screen, S. cerevisiae, ATP luminescence; S. cerevisiae expressing PfHsp40, growth rescue; growth rescue, % at 12.5 µM; hit rate 0.68% among 340,000; in the data active = growth rescue above about 28%, passing the limit was not always enough; inconclusive = no clear call, values can overlap the other calls;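 also: yeast W303a lacking pdr1 and pdr3 grown in galactose medium; growth measured after three days at 30 °C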
BoNT-F LC inh – BoNT/F light chain protease inhibitors, primary screen, biochemical, flow cytometry, MLPCN library; hit rate 0.22% among 360,000; Botulinum neurotoxin type F light chain protease (Clostridium botulinum); inhibition, % at 10 µM; Multiplex microsphere protease cleavage assay; AID 588497, 2011; in the data active = inhibition above about 35%, passing the limit was not always enough; inconclusive = no clear call, values can overlap the other calls
BoNTA LC inh 2 – BoNT/A light chain protease inhibitors, confirmation, biochemical, flow cytometry, cherry pick 2 | shares compounds with BoNT A protease | hit rate 10% among 150 | inhibition, % at 10 µM | AID 602325, 2012 | multiplex microsphere protease cleavage assay; in the data active = inhibition above about 24%
Anthrax LF CP2 – Bacillus anthracis LF protease inhibitors, confirmation, biochemical, multiplex microsphere | AID 602327, 2012 | multiplex microsphere protease cleavage assay | inhibition, % at 10 µM | hit rate 7% among 150 | shares compounds with BoNT A protease; in the data active = inhibition above about 25%
BoNTF LC inh 2 – BoNT/F light chain protease inhibitors, confirmation, biochemical, flow cytometry, cherry pick 2; shares compounds with BoNT A protease; multiplex microsphere protease cleavage assay; inhibition, % at 10 µM; hit rate 7% among 150; AID 602336, 2012; in the data active = inhibition above about 25%
Each line names hits and unclear results; the compound was inactive in the other large screens (follow-up assays come after a bar, where shown). The list is not random: actives were taken first. Their share in the collection is about 4.3%. Rule as the data show it, unless noted: active = inhibition above about 30%; inconclusive = no clear call, values can overlap the other calls; inactive = below that.

O=C(NCC(F)(F)F)c1ccc(S(=O)(=O)Nc2ccccc2N2CCCC2)cc1	none
Cc1cc2cc(CNC(=O)c3ccc(S(=O)(=O)N4CCCCC4)cc3)ccc2n1C	BoNT A protease 80 | BoNTA LC inh 2 inactive | Anthrax LF CP2 inactive | BoNTF LC inh 2 inactive
CCN(CC)S(=O)(=O)c1cccc(NC(=O)COC(=O)c2cncc(Br)c2)c1	Anthrax LF prot 39 | BoNTA LC inh 2 inactive | Anthrax LF CP2 inactive | BoNTF LC inh 2 inactive
CCN(C(=O)CSc1nnc(C)c(=O)[nH]1)c1cccc2ccccc12	none
Cc1cn([C@H]2C[C@H](O)[C@@H](CCC(=O)NCC3CCCO3)O2)c(=O)[nH]c1=O (stereo partly specified)	none (no result: MazF activator, PfHsp40 yeast)
COc1ccc(S(=O)(=O)NCc2ccc3c(c2)cc(C)n3C)cc1	BoNT A protease 79 | BoNTA LC inh 2 24 | Anthrax LF CP2 inactive | BoNTF LC inh 2 inactive
Cc1cc2cc(CNC(=O)c3ccc(S(=O)(=O)N4CCCC4)cc3)ccc2n1C	BoNT A protease 80 | BoNTA LC inh 2 inactive | Anthrax LF CP2 inactive | BoNTF LC inh 2 inactive
Cc1cc(S(=O)(=O)/N=C(\N)c2ccc(C(N)=O)cc2)cc(C)c1F	none
CCc1cccc2c(C(=O)COC(=O)c3ccc(O)cc3)c[nH]c12	none | BoNTA LC inh 2 inactive | Anthrax LF CP2 inactive | BoNTF LC inh 2 37
CCOc1ccc(NC(=O)CN(C)C(=O)c2ccc3c(c2)S(=O)(=O)N=C2CCCCCN23)cc1OCC	Anthrax LF prot 110, BoNT A protease 94, BoNT-F LC inh 87 | BoNTA LC inh 2 inactive | Anthrax LF CP2 inactive | BoNTF LC inh 2 inactive
CCOc1c(Nc2ccc(C(C)C)cc2)c(=O)c1=O	BoNT A protease inconclusive, BoNT-F LC inh inconclusive
COc1ccc(C(CNC(=O)c2ccc(C)c(S(=O)(=O)N3CCCCC3)c2)N2CCCC2)cc1 (stereo unspecified)	Anthrax LF prot 56, BoNT-F LC inh 86 | BoNTA LC inh 2 inactive | Anthrax LF CP2 inactive | BoNTF LC inh 2 inactive
CN=c1nc(-c2ccccc2)n(-c2ccccc2)s1	BoNT-F LC inh 48 | BoNTA LC inh 2 inactive | Anthrax LF CP2 inactive | BoNTF LC inh 2 inactive
O=C(NCc1cn2ccccc2n1)C1CCC(=O)N(Cc2ccccc2F)C1 (stereo unspecified)	none
Cc1cc2cc(CNS(=O)(=O)c3ccccc3)ccc2n1C	BoNT A protease 83 | BoNTA LC inh 2 inactive | Anthrax LF CP2 inactive | BoNTF LC inh 2 inactive
COc1cccc(-n2nnnc2SCC(=O)Nc2ccccc2OC)c1	BoNT-F LC inh inconclusive
CCOC(=O)c1sc(NC(=O)CSc2nc(C)cc(C)c2C#N)c(C#N)c1C	none
O=C(COC(=O)c1cncc(Br)c1)NC12CC3CC(CC(C3)C1)C2	Anthrax LF prot 58, BoNT A protease 72 (no result: MazF activator, PfHsp40 yeast) | BoNTA LC inh 2 29 | Anthrax LF CP2 30 | BoNTF LC inh 2 inactive
CCN(CC)CCSc1nnc2c3ccccc3n(Cc3ccccc3)c2n1	none
COC(=O)c1cccc2c1-c1ccccc1/C2=N\NC(N)=O	none
O=C(CN1c2cccc3cccc(c23)S1(=O)=O)N1CCCCC1	none
CCc1cccc2c(C(=O)COC(=O)c3ccccc3)c[nH]c12	none | BoNTA LC inh 2 inactive | Anthrax LF CP2 inactive | BoNTF LC inh 2 25
O=C(COc1ccc(Cl)cc1)NCCCn1ccnc1	none
